Data taken from ChEMBL document CHEMBL3988442, “University of Dundee, Small-Polar-MMV Screening Library” (2021).
For some assays here: Entries with a potency or affinity are not part of this list.

Key:
Set-up in all cases: scale not given: direction of the effect not stated beside the values
[1] = molecular target: Protein translocase subunit SecA (Escherichia coli (strain K12)) (UniProt P10408); test: Assay to Identify E. coli SecA ATPase Inhibitors; format: functional; settings: 30 µM
[2] = molecular target: T1, Ubiquitin-activating enzyme e1, putative (Leishmania donovani (strain BPK282A1)) (UniProt E9BSI1); test: Leishmania donovani Ubiquitin Activating Enzyme (LdE1); format: functional; settings: 30 µM
T1 sequence (whole entry): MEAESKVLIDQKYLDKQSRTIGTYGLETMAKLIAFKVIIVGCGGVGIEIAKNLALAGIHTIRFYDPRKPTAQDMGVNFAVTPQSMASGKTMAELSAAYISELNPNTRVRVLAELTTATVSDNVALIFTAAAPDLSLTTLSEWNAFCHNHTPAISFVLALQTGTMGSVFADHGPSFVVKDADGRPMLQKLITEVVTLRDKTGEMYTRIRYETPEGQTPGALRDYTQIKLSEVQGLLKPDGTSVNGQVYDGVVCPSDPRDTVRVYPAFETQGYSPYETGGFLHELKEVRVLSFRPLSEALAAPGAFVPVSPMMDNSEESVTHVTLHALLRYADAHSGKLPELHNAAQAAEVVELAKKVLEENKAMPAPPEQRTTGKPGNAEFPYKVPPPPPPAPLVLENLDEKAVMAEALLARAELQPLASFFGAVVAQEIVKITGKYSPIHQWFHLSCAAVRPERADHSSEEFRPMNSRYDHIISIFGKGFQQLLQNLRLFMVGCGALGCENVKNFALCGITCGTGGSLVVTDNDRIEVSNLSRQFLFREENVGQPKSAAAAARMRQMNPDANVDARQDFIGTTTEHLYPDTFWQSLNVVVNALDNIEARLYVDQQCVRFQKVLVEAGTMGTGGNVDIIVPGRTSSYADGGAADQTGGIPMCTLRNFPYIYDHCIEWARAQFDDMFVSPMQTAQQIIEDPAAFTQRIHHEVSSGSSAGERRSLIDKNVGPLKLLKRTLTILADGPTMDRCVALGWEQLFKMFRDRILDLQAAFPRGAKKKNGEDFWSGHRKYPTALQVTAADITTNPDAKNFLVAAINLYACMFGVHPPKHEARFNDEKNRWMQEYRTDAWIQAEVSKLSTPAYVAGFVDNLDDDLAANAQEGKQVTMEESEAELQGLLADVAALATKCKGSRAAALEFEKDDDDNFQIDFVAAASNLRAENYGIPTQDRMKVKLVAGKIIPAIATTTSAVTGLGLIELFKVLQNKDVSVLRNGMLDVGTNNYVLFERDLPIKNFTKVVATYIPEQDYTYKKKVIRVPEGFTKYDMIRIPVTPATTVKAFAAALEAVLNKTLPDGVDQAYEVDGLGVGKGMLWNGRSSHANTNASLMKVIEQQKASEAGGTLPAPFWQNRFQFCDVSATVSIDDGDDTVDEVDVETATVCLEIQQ

[3] = molecular target: Sialic acid-binding Ig-like lectin 9 (Homo sapiens) (UniProt Q9Y336); test: Hs-Siglec9 ALPHAscreen SOP 20170721; settings: 10 µM
Sialic acid-binding Ig-like lectin 9 (Homo sapiens), sequence (Q9Y336 whole entry): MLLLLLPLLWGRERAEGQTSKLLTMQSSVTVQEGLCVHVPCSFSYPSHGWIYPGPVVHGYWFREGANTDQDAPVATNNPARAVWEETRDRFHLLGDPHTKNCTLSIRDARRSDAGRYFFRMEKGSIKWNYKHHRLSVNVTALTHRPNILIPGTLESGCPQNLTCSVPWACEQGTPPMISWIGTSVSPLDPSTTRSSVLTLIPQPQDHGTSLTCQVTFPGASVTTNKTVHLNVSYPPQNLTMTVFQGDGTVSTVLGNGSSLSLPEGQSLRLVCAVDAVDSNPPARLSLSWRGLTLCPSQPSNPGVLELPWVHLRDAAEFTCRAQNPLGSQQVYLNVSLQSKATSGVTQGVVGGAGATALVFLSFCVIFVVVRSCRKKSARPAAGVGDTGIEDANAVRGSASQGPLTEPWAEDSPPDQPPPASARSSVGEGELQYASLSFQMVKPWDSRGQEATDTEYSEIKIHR

Trypanosoma cruzi = test: Trypanosoma cruzi phosphomannomutase and mannose-1-phosphate guanylyltransferase assay; format: functional; settings: 10 µM
[4] = molecular target: T2, Arginase-2, mitochondrial (Homo sapiens) (UniProt P78540); test: in vitro enzyme assay to detect the production of urea directly proportional to the activity of Arginase II; format: functional; settings: 33.3 µM; note: in the data most compounds retested in dose-response had high values
T2 sequence (whole entry): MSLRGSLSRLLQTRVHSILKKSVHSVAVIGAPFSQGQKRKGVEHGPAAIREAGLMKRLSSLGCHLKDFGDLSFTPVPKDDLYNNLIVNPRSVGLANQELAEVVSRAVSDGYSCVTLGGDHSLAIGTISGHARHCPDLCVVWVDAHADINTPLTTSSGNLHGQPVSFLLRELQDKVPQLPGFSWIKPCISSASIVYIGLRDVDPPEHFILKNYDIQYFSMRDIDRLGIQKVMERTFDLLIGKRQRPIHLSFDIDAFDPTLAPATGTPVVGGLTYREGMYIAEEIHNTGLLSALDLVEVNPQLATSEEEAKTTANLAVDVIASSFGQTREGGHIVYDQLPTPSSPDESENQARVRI

[5] = molecular target: T3, Proteasome subunit beta (Trypanosoma cruzi) (UniProt O96673); test: Trypanosoma cruzi proteasome chymotrypsin-like activity (TcProtChymo) assay.; note: in the data most compounds retested in dose-response had high values; format: functional; settings: 9.37 µM
T3 sequence (whole entry): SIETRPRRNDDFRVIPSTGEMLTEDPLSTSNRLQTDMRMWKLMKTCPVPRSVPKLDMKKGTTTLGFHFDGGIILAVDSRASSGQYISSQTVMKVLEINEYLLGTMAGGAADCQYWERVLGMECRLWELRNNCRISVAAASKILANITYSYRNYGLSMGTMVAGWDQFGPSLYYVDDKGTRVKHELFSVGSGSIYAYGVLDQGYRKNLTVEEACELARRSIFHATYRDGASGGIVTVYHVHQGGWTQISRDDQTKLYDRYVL

Homo sapiens = organism: Homo sapiens; test: To identify inhibition of the IFN signalling (Jak-Stat) pathway via expression of an eGFP reporter gene under the control of an IFN-stimulated response element (ISRE) containing MxA promoter.; format: functional; settings: 30 µM
[6] = molecular target: T4, Tyrosyl-tRNA synthetase, putative (Trypanosoma cruzi (strain CL Brener)) (UniProt Q4DSP6); test: Trypanosoma cruzi tyrosyl tRNA synthetase (TcYRS) _High Tyrosine SOP; format: functional; settings: 30 µM; note: in the data most compounds retested in dose-response had high values
T4 sequence (whole entry): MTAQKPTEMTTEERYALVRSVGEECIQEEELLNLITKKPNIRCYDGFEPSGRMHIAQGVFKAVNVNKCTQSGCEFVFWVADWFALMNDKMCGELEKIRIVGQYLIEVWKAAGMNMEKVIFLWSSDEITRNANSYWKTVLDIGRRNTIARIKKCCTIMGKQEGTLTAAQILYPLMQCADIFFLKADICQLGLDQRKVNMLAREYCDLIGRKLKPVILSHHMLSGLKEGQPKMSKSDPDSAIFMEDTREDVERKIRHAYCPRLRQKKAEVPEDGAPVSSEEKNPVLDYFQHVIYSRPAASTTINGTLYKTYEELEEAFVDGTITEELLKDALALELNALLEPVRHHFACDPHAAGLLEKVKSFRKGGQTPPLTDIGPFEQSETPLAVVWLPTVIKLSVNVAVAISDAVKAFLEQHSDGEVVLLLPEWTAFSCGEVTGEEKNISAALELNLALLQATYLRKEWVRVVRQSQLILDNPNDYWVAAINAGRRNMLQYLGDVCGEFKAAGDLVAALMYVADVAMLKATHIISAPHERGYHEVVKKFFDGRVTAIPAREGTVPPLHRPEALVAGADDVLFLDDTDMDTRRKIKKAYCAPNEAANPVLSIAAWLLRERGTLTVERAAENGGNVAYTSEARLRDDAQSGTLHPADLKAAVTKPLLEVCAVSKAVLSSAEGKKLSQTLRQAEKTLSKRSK

[7] = molecular target: T4, Tyrosyl-tRNA synthetase, putative (Trypanosoma cruzi (strain CL Brener)); test: Trypanosoma cruzi tyrosyl tRNA synthetase (TcYRS) SOP; format: functional; settings: 30 µM
[8] = molecular target: Chromo domain-containing protein 1 (Saccharomyces cerevisiae (strain ATCC 204508 / S288c) (Baker's yeast)) (UniProt P32657); test: ScCHD-1 Enzyme Inhibition Assay; format: functional; settings: 30 µM; note: in the data most compounds retested in dose-response had high values
Chromo domain-containing protein 1 (Saccharomyces cerevisiae (strain ATCC 204508 / S288c) (Baker's yeast)), sequence (P32657 whole entry, the tested form may be a part): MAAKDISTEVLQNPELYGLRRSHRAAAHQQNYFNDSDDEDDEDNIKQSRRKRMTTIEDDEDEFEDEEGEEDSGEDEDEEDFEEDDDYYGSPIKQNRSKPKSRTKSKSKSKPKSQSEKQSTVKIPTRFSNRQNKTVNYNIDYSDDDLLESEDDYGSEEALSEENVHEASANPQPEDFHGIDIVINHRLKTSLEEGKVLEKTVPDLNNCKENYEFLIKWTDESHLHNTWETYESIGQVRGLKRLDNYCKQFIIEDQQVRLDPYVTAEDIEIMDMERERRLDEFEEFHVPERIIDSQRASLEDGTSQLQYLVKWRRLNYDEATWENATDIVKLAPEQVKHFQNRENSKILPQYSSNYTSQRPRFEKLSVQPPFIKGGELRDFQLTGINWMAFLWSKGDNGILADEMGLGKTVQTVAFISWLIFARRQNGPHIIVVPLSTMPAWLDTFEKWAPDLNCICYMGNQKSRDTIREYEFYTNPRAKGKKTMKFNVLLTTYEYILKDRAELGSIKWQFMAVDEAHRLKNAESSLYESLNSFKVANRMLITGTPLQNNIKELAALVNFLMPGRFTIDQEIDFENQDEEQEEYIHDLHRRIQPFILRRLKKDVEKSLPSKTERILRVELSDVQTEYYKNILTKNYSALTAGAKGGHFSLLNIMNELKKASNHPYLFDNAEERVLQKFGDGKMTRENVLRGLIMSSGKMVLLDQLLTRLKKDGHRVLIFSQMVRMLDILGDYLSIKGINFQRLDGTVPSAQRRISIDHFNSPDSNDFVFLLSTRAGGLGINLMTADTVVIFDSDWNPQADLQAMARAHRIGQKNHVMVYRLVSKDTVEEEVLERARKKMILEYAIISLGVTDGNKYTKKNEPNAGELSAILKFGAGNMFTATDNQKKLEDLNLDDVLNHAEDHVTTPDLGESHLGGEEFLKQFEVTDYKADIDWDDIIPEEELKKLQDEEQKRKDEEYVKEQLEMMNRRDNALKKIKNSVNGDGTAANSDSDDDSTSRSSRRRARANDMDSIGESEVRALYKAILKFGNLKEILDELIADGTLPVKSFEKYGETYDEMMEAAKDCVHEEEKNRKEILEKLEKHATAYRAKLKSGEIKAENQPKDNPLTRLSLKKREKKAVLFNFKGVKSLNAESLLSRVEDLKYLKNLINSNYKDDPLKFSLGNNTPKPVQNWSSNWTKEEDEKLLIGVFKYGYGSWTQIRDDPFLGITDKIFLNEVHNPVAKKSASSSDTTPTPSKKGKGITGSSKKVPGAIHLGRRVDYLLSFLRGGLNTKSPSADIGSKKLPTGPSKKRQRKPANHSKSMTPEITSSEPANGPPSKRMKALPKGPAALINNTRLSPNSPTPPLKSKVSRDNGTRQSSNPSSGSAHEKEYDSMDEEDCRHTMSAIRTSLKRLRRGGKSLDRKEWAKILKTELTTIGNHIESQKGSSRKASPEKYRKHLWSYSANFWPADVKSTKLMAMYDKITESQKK

Protein translocase subunit SecA (Escherichia coli (strain K12)), sequence (P10408 whole entry): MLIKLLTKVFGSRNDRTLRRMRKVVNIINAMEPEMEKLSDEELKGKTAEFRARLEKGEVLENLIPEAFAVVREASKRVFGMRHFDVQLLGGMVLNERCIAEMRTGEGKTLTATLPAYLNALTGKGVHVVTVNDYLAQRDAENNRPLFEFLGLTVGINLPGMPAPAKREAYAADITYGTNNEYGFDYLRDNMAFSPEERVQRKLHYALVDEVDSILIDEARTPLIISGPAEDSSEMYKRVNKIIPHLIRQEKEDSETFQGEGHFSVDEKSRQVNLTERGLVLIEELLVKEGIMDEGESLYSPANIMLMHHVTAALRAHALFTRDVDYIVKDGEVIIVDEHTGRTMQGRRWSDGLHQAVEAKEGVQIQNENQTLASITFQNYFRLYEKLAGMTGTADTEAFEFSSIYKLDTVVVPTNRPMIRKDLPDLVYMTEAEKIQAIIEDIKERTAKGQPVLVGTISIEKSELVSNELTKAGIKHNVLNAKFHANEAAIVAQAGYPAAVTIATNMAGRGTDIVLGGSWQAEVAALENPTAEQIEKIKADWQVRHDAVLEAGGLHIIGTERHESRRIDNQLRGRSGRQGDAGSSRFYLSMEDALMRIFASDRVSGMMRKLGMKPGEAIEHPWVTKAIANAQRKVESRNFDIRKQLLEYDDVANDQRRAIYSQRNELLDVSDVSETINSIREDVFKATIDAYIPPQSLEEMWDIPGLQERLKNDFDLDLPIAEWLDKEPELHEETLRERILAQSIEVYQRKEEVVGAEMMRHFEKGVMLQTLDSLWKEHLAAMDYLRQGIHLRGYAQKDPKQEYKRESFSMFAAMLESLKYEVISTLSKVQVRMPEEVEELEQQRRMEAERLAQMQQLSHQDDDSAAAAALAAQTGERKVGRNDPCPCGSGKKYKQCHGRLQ

Row | SMILES | Percent Effect [1] | Percent Effect [2] | Percent Effect [3] | Percent Effect (Trypanosoma cruzi) | Percent Effect [4] | Percent Effect [5] | Percent Effect (Homo sapiens) | Percent Effect [6] | Percent Effect [7] | Percent Effect [8]
1 | NC(=O)CN1CCC(NC(=O)Nc2nccs2)CC1 | -1.25% | 15.4% | -19.1% | 9.11% | -0.82% | 13.1% | 5.92% | 1.44% | 20.5% | -8.95%
2 | CCNc1cc2c(nn1)CCN(C(=O)c1ccc(CNC(C)=O)o1)C2 | -4.81% | 8% | 4.09% | -1.81% | 3.99% | 6.36% | 5.79% | 3.68% | 15.4% | -12.3%
3 | Cc1cc(C)n(CC2CCCCN2C(=O)c2cnn(C)c2)n1 (stereo not given) | -5.83% | 8% | 1.34% | -5.22% | -2.22% | 6.02% | 5.12% | -0.526% | 2.56% | -0.708%
4 | CC(=O)N1CC(=O)N(c2ccccc2)CC12CCN(CC1CC1)C2 (stereo not given) | -11% | 1.3% | 22.2% | -1.27% | -2.02% | 12.1% | 15.9% | 2.63% | -5.13% | -0.48%
5 | CC(=O)N1CCCC1c1cc(N2CCN(C3CCCC3)CC2)cc(C)n1 (stereo not given) | -0.907% | 17.3% | -8.17% | -2.96% | 1.33% | 7.22% | 6.74% | 4.23% | 15% | -23.3%
6 | COc1ncc(C2(O)CCN(Cc3ccccc3O)CC2)c(OC)n1 | -3.88% | 22.7% | 0.188% | 1.58% | -3.1% | 13.6% | -5.87% | 6.35% | 20% | -23.4%
7 | CN(C)c1cc(C(=O)N2CCCC(n3cccn3)C2)ccn1 (stereo not given) | -2.71% | 5.13% | 3.76% | 1.97% | 3.69% | 2.47% | 18.3% | -4.31% | 18.1% | -3.29%
8 | O=C(NCc1nn(-c2ccccc2)c2c1CCC2)NC1CC1 | -4.01% | 2.56% | 9.31% | 0.469% | 2.05% | 2.65% | -3.46% | 1.44% | 8.43% | -1.68%
9 | CCOC(=O)N1CCN(C(=O)c2sc(-c3ccccc3F)nc2C)CC1 | -2.12% | 5.41% | 6.21% | 0.097% | 30.4% | 13.5% | -3.93% | 4.79% | 14.6% | -4.07%
10 | Cc1cc(C2CCCN2Cc2ccn(C)c(=O)c2)no1 (stereo not given) | -3.32% | -10.3% | 3.98% | 9.11% | 1.64% | 8.45% | 4.2% | 3.35% | 8.43% | -0.427%
11 | Cc1ccc(OCC(=O)NS(=O)(=O)c2c(C)noc2C)cc1C | -7.75% | -5.13% | -10.8% | -1.41% | 0.41% | 0.0853% | 17.7% | -5.26% | -6.02% | -0.0938%
12 | CCc1n[nH]c(C2CN(C(=O)c3nc(C)n4ccccc34)CCO2)n1 (stereo not given) | -2.26% | 13% | 11.1% | -1.49% | 10% | 9.82% | -10.3% | 4.9% | 16.5% | -11%
13 | COCCO[C@H]1CCN(C(=O)c2cc(C)on2)[C@H]1Cc1ccccc1 | -2.31% | 11.7% | 3.34% | -1.88% | -0.913% | 7.47% | 18.8% | 7.73% | 10% | -5.82%
14 | O=C(c1ccco1)N1C[C@H]2CCCN(CC3CCOCC3)[C@H]2C1 | -3.2% | 6.49% | -2.43% | -4.77% | -1.62% | 11.9% | 1.5% | 4.74% | 15.4% | -2.11%
15 | Cc1cnn(C2CCCN(C(=O)Cc3ccc(-n4cccn4)cc3)C2)c1 (stereo not given) | -6.71% | -2.67% | 3.46% | 3.81% | 2.66% | 1.27% | 6.09% | -1.58% | 5.13% | -7.75%
16 | Cc1cc(NCc2cccnc2)n2nc(C)cc2n1 | -3.79% | 2.7% | 4.53% | -2.62% | 1.75% | 16.9% | 17.8% | 4.79% | 14.6% | -3.52%
17 | CCn1cnnc1CNC(=O)N1CCC(C(=O)NC)CC1 | -5.88% | 5.33% | 0.795% | -4.42% | -2.66% | 1.78% | 10.8% | -0.526% | 2.56% | -6.68%
18 | Cc1ccsc1CN(C)Cc1nc2c(cnn2C)c(=O)[nH]1 | 0.7% | 15.4% | -7.51% | 0.845% | 2.05% | 10.7% | 27.3% | 7.18% | 18.1% | -3.14%
19 | CCC(=O)N(C)CC(=O)Nc1ccc(Br)cn1 | -6.29% | 2.67% | 0.577% | -4.22% | 1.77% | 6.87% | 8.04% | -0.526% | 2.56% | -5.17%
20 | CCc1cc(C(=O)N2CCCC2c2nc(C)c(F)c(O)n2)on1 (stereo not given) | 1.86% | 17.3% | -9.03% | 0.197% | -3.54% | 16.1% | 26.2% | 3.17% | 10% | -19.6%
